Bioassay records from PubChem.
KCNQ2 pot = potentiators of rat KCNQ2 potassium channel | Potassium voltage-gated channel subfamily KQT member 2 (Rattus norvegicus), O88943 | B-score at 10 µM | CHO-K1 KCNQ2, FluxOR thallium flux fluorescence; stronger effect = higher value | actives 0.54% (n = 310,000);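 active = fluorescence ratio B-score at least 3 SD of library B-scores, with initial fluorescence B-score within 3 of them, cut at about 5.3 in these data; same plate scores as AID 2156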;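 also: B-score of peak minus minimum over baseline fluorescence ratio after K+ and Tl+ stimulus; positive B-score means potentiation of KCNQ2 with more thallium influx and brighter signal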
KCNQ2 inh = rat KCNQ2 potassium channel inhibitors, primary screen, cell-based, CHO-K1, FluxOR thallium flux, B-score | 20 min; stronger effect = lower value | actives 1.1% (n = 310,000) | Potassium voltage-gated channel subfamily KQT member 2 (Rattus norvegicus), O88943 | B-score at 10 µM;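 active = fluorescence ratio B-score at most minus 3 library SDs, with starting brightness B-score within 2 library SDs, cut at about -5.5 in these data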
Kir21 confirm = mouse Kir2.1 channel blockers, retest, confirmation, cell-based, FluxOR thallium flux, duplicate | AID 2032, 2009 | actives 41% (n = 2,300) | Tl flux remaining, % of negative control (stronger effect = lower value), % at 10 µM | Kir2.1-expressing cells, FluxOR thallium flux fluorescence; stronger effect = lower value | shares compounds with KCNQ2 pot;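 active = Primary-screen hit whose thallium flux fell at least 3 control SD below untreated wells in both duplicates, with normal baseline fluorescence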
Target sequence (P35561 whole entry, looked up): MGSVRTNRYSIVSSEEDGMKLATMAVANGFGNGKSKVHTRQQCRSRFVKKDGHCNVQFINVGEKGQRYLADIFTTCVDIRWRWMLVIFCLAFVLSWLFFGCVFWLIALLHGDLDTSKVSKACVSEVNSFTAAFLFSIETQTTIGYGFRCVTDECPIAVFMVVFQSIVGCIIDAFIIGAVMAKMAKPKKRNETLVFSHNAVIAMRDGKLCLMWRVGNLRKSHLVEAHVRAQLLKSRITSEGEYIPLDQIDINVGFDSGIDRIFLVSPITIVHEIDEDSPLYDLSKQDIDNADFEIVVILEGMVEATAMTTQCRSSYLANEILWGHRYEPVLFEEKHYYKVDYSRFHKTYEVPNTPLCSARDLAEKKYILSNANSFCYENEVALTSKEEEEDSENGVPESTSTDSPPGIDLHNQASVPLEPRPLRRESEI
HEK293 ctr = counter-screen for Kir2.1 inhibitors: effect in parental HEK293 cells; shares compounds with KCNQ2 pot; FluxOR thallium flux fluorescence; 0% = unstimulated blank wells; FluxOR signal as % of negative control (100 = no effect), % at 10 µM; actives 19% (n = 2,300); AID 2105;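 active = dye signal at least 3 control SD above or below untreated wells in both duplicates, raw fluorescence within 3, either direction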;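 also: percent is based on the flux ratio of peak minus minimum fluorescence over baseline F0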
CHO-K1 ctr = nonspecific thallium flux increase in parental CHO-K1, confirmation, counter-screen for KCNQ2 potentiator project, cell-based, FluxOR thallium flux, duplicate; parental CHO-K1 cells, FluxOR thallium flux fluorescence; zero = vehicle mean+3SD, 100% = vehicle-minus-blank window; AID 2282, 2010; activity increase over 3SD of controls, % at 10 µM; actives 43% (n = 1,200); shares compounds with KCNQ2 pot;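 active = signal rise of at least 3 SD above the untreated control mean, in both duplicate wells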;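 also: counter screen of KCNQ2 potentiator hits so any rise reflects channel-independent effects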
KCNQ1 pot spec = human KCNQ1 channel potentiation off-target, confirmation, selectivity assay for KCNQ2 potentiator project, cell-based, CHO, FluxOR thallium flux; shares compounds with KCNQ2 pot; CHO KCNQ1 stable, FluxOR thallium flux fluorescence; beyond 3SD, as % of vehicle-control signal; activation over 3SD threshold, % at 10 µM; actives 28% (n = 1,200);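 active = fluorescence ratio rise of at least 3 SD of vehicle wells above their mean, in both replicate wells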
KCNQ2 pot confirm = rat KCNQ2 channel potentiators, confirmation, cell-based, CHO, FluxOR thallium flux, duplicate; AID 2287, 2010; actives 68% (n = 1,200); potentiation, less the hit threshold, % at 10 µM; shares compounds with KCNQ2 pot; CHO-KCNQ2 cells, FluxOR thallium flux fluorescence;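 active = fluorescence ratio rising 3 SD or more over the vehicle control mean in both replicates, plus primary screen hit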;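 also: peak minus minimum thallium fluorescence divided by baseline after K/Tl stimulus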
Kir2-1 sel = mouse Kir2.1 channel activation off-target, confirmation, selectivity assay for KCNQ2 potentiator project, cell-based, HEK293, FluxOR thallium flux; HEK293 Kir2.1, FluxOR thallium flux fluorescence; shares compounds with KCNQ2 pot; actives 2% (n = 1,200); activity over 3SD threshold, % at 10 µM;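 active = fluorescence ratio rise of at least 3 SD above the vehicle-control mean, seen in both replicates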
KCNQ2 W236L MoA = potentiators of retigabine-insensitive KCNQ2 W236L, mechanism study for KCNQ2 potentiator project, cell-based, rat KCNQ2 W236L, CHO, automated patch clamp | shares compounds with KCNQ2 pot | automated patch clamp current | current increase over 3SD of negative controls (%), stronger effect = higher value, % at 25 µM | actives 10% (n = 940) | AID 2558, 2010;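 active = current increase at least 3 SD of the untreated controls above them in both duplicate recordings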
Hits are given with their value; n = inactive; x = not tested or not shown; ! = not confirmed by another sample. In the library only some 1.6% were active in any assay of this set; here they are far more common.

SMILES	KCNQ2 pot	KCNQ2 inh	Kir21 confirm	HEK293 ctr	others
Cc1ccc([N+](=O)[O-])cc1NC(=O)CN(C(=O)c1ccccc1Cl)C1CCCCC1	x	n	x	x
CCOC(=O)C1=C(CNCc2ccccc2Cl)NC(=O)NC1c1ccc2c(c1)OCO2 (centres undefined)	x	n	x	x
CCN1/C(=C\c2ccc3cc(C)ccc3[n+]2CC)Sc2cc(C)c(C)cc21	x	n	x	x
CCc1ccc(NC(=O)C(=O)NNC(=O)c2cccc(OC)c2)cc1	6.36	n	n	195.5%	CHO-K1 ctr=5.0;KCNQ1 pot spec=n;KCNQ2 pot confirm=4.9;Kir2-1 sel=n;KCNQ2 W236L MoA=n
CCC(C)c1ccc(OCc2ccc(C(=O)O)o2)cc1 (centres undefined)	x	n	x	x
CCC(NC(=S)NCc1ccc(F)cc1)c1ccc(C(C)C)cc1 (centres undefined)	7.2	n	n	n	CHO-K1 ctr=78;KCNQ1 pot spec=n;KCNQ2 pot confirm=21;Kir2-1 sel=n;KCNQ2 W236L MoA=n
O=C(N/N=C/c1ccco1)C1CC1	n	n	x	x
COc1ccc(N(CC(=O)NC2CCCC2)C(=O)CCC(=O)Nc2nc(C)cs2)cc1OC	n	n	x	x
COc1cc(CC(=O)OCC(=O)N2C(C)CCCC2C)cc(OC)c1OC (centres undefined)	x	n	x	x
CCOc1ccc(NC(=O)CSc2nnc(CCNC(=O)c3ccc(OC)cc3)n2C)cc1	x	n	x	x
CC(C)N(Cc1cn[nH]c1-c1ccc(-c2ccccc2)cc1)Cc1nccn1C	x	n	x	x
Cc1ccccc1C(=O)Nc1ccccc1NC(=O)c1ccccc1Br	x	n	x	x
CCOC(=O)CSC1=C(C#N)C(c2ccc(Cl)cc2)CC(=O)N1 (centres undefined)	n	n	47%	n
O=C1[C@@H]2Cc3c([nH]c4ccccc34)CN2C(=O)CN1CCCO	n	n	x	x
O=C(/C=C/c1ccccc1)OCc1cnc(Cl)s1	x	n	x	x
Cc1ccc(-c2nc3ccccn3c2NCc2ccc3c(c2)OCO3)cc1	x	n	76%	n
Cc1ccc(S(=O)(=O)Cc2nnnn2-c2ccccc2)cc1	n	n	x	x
Cc1cc(C)n(CC(=O)NC2CCCCC2C)c(=O)c1C#N (centres undefined)	n	n	x	x
CCc1ccc(-c2nc(CN3CCC(C(=O)NCc4ccccc4OC)CC3)c(C)o2)cc1	x	n	x	x
CCc1ccc(C(=O)COC(=O)c2n[nH]c3ccccc23)cc1	x	n	x	x
Cn1nnnc1SCC(=O)N(C1CCCCC1)C1CCS(=O)(=O)C1 (centres undefined)	x	n	x	x
O=C(Oc1ccc(C(=S)N2CCOCC2)cc1Cl)c1ccccc1F	x	n	69%	n
O=C(COC(=O)CN1C(=O)NC2(CCCC2)C1=O)Nc1c(Cl)cccc1C(F)(F)F	n	n	x	x
Cc1ccc(N(CC(=O)NCc2ccccc2)C(=O)CCC(=O)Nc2ccccn2)cc1	x	n	x	x
CC(C)CC(=O)/C(=C\c1ccc(Cl)cc1Cl)n1cncn1	n	-5.6	44%	n
SMILES	KCNQ2 pot	KCNQ2 inh	Kir21 confirm	HEK293 ctr	others
CCN(CCCn1c(=S)[nH]c2ncccc2c1=O)c1ccccc1	19.5	n	n	n	CHO-K1 ctr=n;KCNQ1 pot spec=n;KCNQ2 pot confirm=14.4;Kir2-1 sel=n;KCNQ2 W236L MoA=n
CCn1c(SC(C)C(=O)O)nc2sc3c(c2c1=O)CCC3 (centres undefined)	8.7	n	n	205%	CHO-K1 ctr=5.3;KCNQ1 pot spec=n;KCNQ2 pot confirm=0.7;Kir2-1 sel=n;KCNQ2 W236L MoA=n
O=C1CN(Cc2ccccc2)C(=NCc2ccco2)S1	x	n	x	x
Cc1ccc2cc(C#N)c(N3CCCN(C(=S)NCCCN(C)C)CC3)nc2c1	x	n	x	x
COc1ccc(CC(=O)NCc2nnc(SCc3ccc(C)cc3)n2C)cc1	x	n	x	x
CCCN(CCC)C(=S)NC(=O)c1ccc(Cl)cc1Cl	16	n	n	394%	CHO-K1 ctr=n;KCNQ1 pot spec=n;KCNQ2 pot confirm=67;Kir2-1 sel=n;KCNQ2 W236L MoA=n
Cc1[nH]c2ccccc2c1SCC(=O)N1CCCc2ccccc21	x	n	54%	n
CC(C)(CNC(=O)Cc1ccc(Cl)cc1Cl)N1CCCCC1	n	n	x	x
CC(C)CN(C(=O)c1cccs1)C1CCS(=O)(=O)C1 (centres undefined)	x	n	x	x
CC1CN(c2ccc([N+](=O)[O-])c(NCCOc3ccc(Cl)cc3)c2)CC(C)N1 (centres undefined)	n	-7	67%	n
CCN(Cc1ccccc1)C(c1ccncc1)c1nnnn1C(C)(C)C (centres undefined)	x	n	x	x
COCCN(CC(=O)NC1CCCCC1)C(=O)CCCC(=O)Nc1ccccn1	n	n	x	x
Cc1ccc(NC2=C(NC(=O)c3ccccc3)C(=O)c3ccccc3C2=O)cc1Cl	x	n	x	x
Cc1ccc(Cl)cc1NC(=O)N(C)CCO	x	n	x	x
CSc1ccc2c(c1)C(N1CCN(C)CC1)Cc1ccccc1S2 (centres undefined)	n	-6.8!	40%	n
O=C(O)C1(P(=O)(c2ccc(Cl)cc2)c2ccc(Cl)cc2)CC1	n	n	x	x
Cc1cccc(-c2oc3ccc(-c4ccc5c(c4)OCO5)cc3c2/C=C/c2ccc(N)cc2)c1	n	n	x	x
O=C(Nc1ccncc1Cl)c1ccncc1	n	n	x	x
O=C(c1ccc(Cl)cc1)N1CCc2c([nH]c3ccccc23)C1C(F)(F)F (centres undefined)	8	n	n	n	CHO-K1 ctr=16;KCNQ1 pot spec=n;KCNQ2 pot confirm=2.7;Kir2-1 sel=n;KCNQ2 W236L MoA=n
Cc1onc(-c2ccccc2Cl)c1C(=O)OCC(=O)Nc1ccc2c(c1)OCO2	8	n	n	n	CHO-K1 ctr=3.4;KCNQ1 pot spec=0.5;KCNQ2 pot confirm=n;Kir2-1 sel=n;KCNQ2 W236L MoA=n
O=C(c1ccc(Br)cc1)N(Cc1nc2ccccc2c(=O)[nH]1)C1CCCC1	x	n	x	x
COc1ccc(CN2CCC(Cc3ccccc3)CC2)cc1OC	n	n	x	x
Cc1[nH]n(-c2ccccc2)c(=O)c1N=Nc1ccccc1O	n	n	x	x
